The source made the active and inactive calls.
What follows are compounds tested on XIP peptide (Xip251-270) binding (assay: small-molecule binders of XIP peptide, primary screen, biochemical, small-molecule microarray, fluorescence 635/667 nm, 0.1 µg/mL protein (AID 1182)). Details: fluorescent protein binding, 635 nm, higher = more signal, called active from +8 up or from −8 down.

SMILES	composite z-score
O=C1C[C@@](C(=O)NCCN2CCOCC2)(c2ccc([N+](=O)[O-])cc2)[C@@H](c2ccc(CO)cc2I)N1CC12CC3CC(CC(C3)C1)C2	0.634 (inactive)
CCCCCN1CC=CC23O[C@@H]4C=CCCOC(=O)C4[C@H]2C(=O)N(CCCCCO)[C@@H]3C1=O (some centres undefined)	0.382 (inactive)
COCCCNC(=O)[C@@H]1c2ccccc2C(=O)N(Cc2ccccc2Cl)[C@H]1c1ccc(CO)cc1	0.432 (inactive)
C=C(CCCC)/C(=C/C[C@@H](OC(C)=O)c1ccc(OCCO)cc1)c1cnc2ccccc2c1	0.591 (inactive)
COc1ccc(CCNC(=O)[C@@]2(Sc3ccc(C)cc3)CC(=O)N(C(C)C)[C@@H]2c2ccc(CO)cc2I)cc1	0.427 (inactive)
CCCC[C@@H]1C[C@H]1[C@@H](NC(=O)c1cccs1)c1ccc(-c2ccccc2)cc1	0.217 (inactive)
CN(C)CCCCCCNC(=O)[C@H]1C[C@H]2C(=O)N[C@@H](CCCCN)C(=O)N2[C@H]1c1cccc(OCCO)c1	0.867 (inactive)
C=C(C)[C@@H]1CC=C(C(O)C2C=CC3C(=O)N(c4ccccc4)C(=O)C3N2Nc2ccccc2)CC1 (some centres undefined)	0.0668 (inactive)
COCCOC(=O)N1C(=O)[C@@]2(c3cc(C#CCC(C(=O)OC)C(=O)OC)ccc31)[C@H](c1ccccc1OCCO)N1[C@H](c3ccccc3)[C@H](c3ccccc3)OC(=O)[C@H]1[C@@H]2C(=O)NC[C@H](O)c1ccccc1	1.42 (inactive)

Each compound was assayed on XIP peptide (Xip251-270) (assay: small-molecule binders of XIP peptide, primary screen, biochemical, small-molecule microarray, fluorescence 635/667 nm, 0.5 µg/mL protein (AID 1183)). Details: small-molecule microarray binding, fluorescence 635 nm; higher = more signal.

SMILES	composite z-score
CCCC[C@@H]1C[C@H]1[C@@H](NC(=O)c1ccco1)c1ccc(-c2ccccc2)cc1	-0.321
O=C1O[C@@H](c2ccccc2)[C@@H](c2ccccc2)N2[C@@H](c3ccccc3OCCO)[C@]3(C(=O)Nc4ccc(C#CC5=CCCCC5)cc43)[C@@H](C(=O)N3CCCCCCC3)[C@H]12	0.797
O=C1NC(=O)C2C1C=CC(C(O)c1cccs1)N2Nc1ccc(Cl)cc1Cl (centres undefined)	0.554
COC(=O)[C@]1(CCC(=O)OC(C)(C)C)N=C(c2ccc(OCCCO)cc2)O[C@@H]1c1ccccc1CN=[N+]=[N-]	0.767
COc1ccc(C(=O)Nc2ccc(CN3C(=O)[C@]4(O[C@H](CCO)[C@@H]([Si](C)(C)c5ccc(OC)cc5)[C@@H]4C)c4ccccc43)cc2)cc1	0.618
CC1(C)C2C=C(C(O)C3C=CC4C(=O)NC(=O)C4N3Nc3ccc(Cl)cc3Cl)C[C@@H]1C2 (some centres undefined)	0.231
C=C(COC)C(=O)CC[C@@H](OC(C)=O)c1ccc(CO)o1	-0.0256
COC(=O)c1c(CC[C@@H](CO)NC(=O)NCCn2cc(C3(O)CCCC3)nn2)oc(C(C)=O)c1C(=O)OC	-0.0213
C=C(C(=O)CC[C@@H](OC(=O)c1cccnc1)c1ccccc1OCCO)C(C)C	0.209
CCOC(=O)C[C@H]1[C@H](OC(=O)c2ccc(C(=O)c3ccccc3)cc2)[C@@H](NC(=O)c2ccccc2)c2cc(OCCCO)ccc2N1C(=O)c1ccc2ccccc2n1	0.0113
COc1cc(NN2C(C(O)c3ccco3)C=CC3C(=O)N(c4ccccc4)C(=O)C32)cc(OC)c1OC (centres undefined)	0.737
COCCCNC(=O)[C@@]1(C)c2ccccc2C(=O)N(C(C)C)[C@H]1c1ccc(CO)cc1	0.246
COc1cc2c(cc1OC)CN(C(=O)[C@@H]1[C@H]3C(=O)O[C@H](c4ccccc4)[C@H](c4ccccc4)N3[C@H](c3ccc(O)cc3)[C@@]13C(=O)Nc1ccccc13)CC2	0.686
O=C(NC1CC1)[C@@H]1c2ccccc2C(=O)N(Cc2ccccc2Cl)[C@H]1c1ccc(CO)cc1	0.119
O=C1c2ccccc2[C@](Cc2ccccc2I)(C(=O)NCC(F)(F)F)[C@H](c2ccc(CO)cc2)N1Cc1ccccc1Cl	0.776
Cc1ccc(S[C@]2(C(=O)O)CC(=O)N(C(C)C)[C@@H]2c2ccc(CO)cc2I)cc1	0.837
COc1ccc(C#Cc2ccc3c(c2)[C@]2(C(=O)N3)[C@H](C(=O)NC[C@H](O)c3ccccc3)[C@H]3C(=O)O[C@H](c4ccccc4)[C@H](c4ccccc4)N3[C@@H]2c2ccc(O)cc2)cc1	0.624
COC(=O)[C@@]1(Cc2ccc(F)cc2)[C@H]2c3cc(C(=O)N4CCCC4)n(Cc4ccc(S(C)(=O)=O)cc4)c3C[C@H]2CN1C(=O)c1ccccc1	0.116

SMILES	composite z-score
O=C1C2C=CC(C(O)c3cccc4ccccc34)N(Nc3ccccc3F)C2C(=O)N1c1ccccc1 (centres undefined)	0.871
CCCC[C@@H]1C[C@H]1[C@@H](NC(=O)c1ccco1)c1ccccc1C(F)(F)F	-0.623
CC(C)NC(=O)[C@@]1(c2ccc([N+](=O)[O-])cc2)CC(=O)N(C2CCCCC2)[C@@H]1c1ccc(CO)cc1I	0.697
C=CCOC(=O)[C@H]1[C@@H]2C(=O)O[C@@H](c3ccccc3)[C@@H](c3ccccc3)N2[C@@H](c2ccc(OCCOC(=O)[C@H]3C[C@H]4C(=O)N[C@@H](CCCCNC(C)=O)C(=O)N4[C@H]3c3ccc(O)cc3)cc2)[C@]12C(=O)Nc1ccc(I)cc12	0.671
Cc1ccc(S[C@]2(C(=O)NC3CC3)CC(=O)N(Cc3ccccc3)[C@@H]2c2ccc(CO)cc2I)cc1	0.387
CC1CC/C=C\[C@H]2OC34C=CCN(C(C)(C)C)C(=O)[C@H]3N(CCO)C(=O)[C@@H]4C2C(=O)O1 (some centres undefined)	0.833
C=CCC(OC(C)=O)[C@@H]1[C@@H](N(Cc2ccc(-c3ccccc3)cc2)C(=O)Cc2ccc(OC)cc2)c2cc(OCCCO)ccc2N1C(=O)Cc1ccc2ccccc2c1 (some centres undefined)	-0.282
COC(=O)C(CC#Cc1ccc2c(c1)[C@]1(C(=O)N2)[C@H](C(=O)Nc2nc3ccccc3s2)[C@H]2C(=O)O[C@H](c3ccccc3)[C@H](c3ccccc3)N2[C@@H]1c1ccc(O)cc1)C(=O)OC	0.794
O=C1C[C@@](C(=O)NCCN2CCOCC2)(c2ccc([N+](=O)[O-])cc2)[C@@H](c2ccc(CO)cc2I)N1CC12CC3CC(CC(C3)C1)C2	0.761
CCCCCN1CC=CC23O[C@@H]4C=CCCOC(=O)C4[C@H]2C(=O)N(CCCCCO)[C@@H]3C1=O (some centres undefined)	-0.0494
COCCCNC(=O)[C@@H]1c2ccccc2C(=O)N(Cc2ccccc2Cl)[C@H]1c1ccc(CO)cc1	0.0699
C=C(CCCC)/C(=C/C[C@@H](OC(C)=O)c1ccc(OCCO)cc1)c1cnc2ccccc2c1	0.751
COc1ccc(CCNC(=O)[C@@]2(Sc3ccc(C)cc3)CC(=O)N(C(C)C)[C@@H]2c2ccc(CO)cc2I)cc1	0.368
CCCC[C@@H]1C[C@H]1[C@@H](NC(=O)c1cccs1)c1ccc(-c2ccccc2)cc1	-0.319
CN(C)CCCCCCNC(=O)[C@H]1C[C@H]2C(=O)N[C@@H](CCCCN)C(=O)N2[C@H]1c1cccc(OCCO)c1	0.727
C=C(C)[C@@H]1CC=C(C(O)C2C=CC3C(=O)N(c4ccccc4)C(=O)C3N2Nc2ccccc2)CC1 (some centres undefined)	0.717
COCCOC(=O)N1C(=O)[C@@]2(c3cc(C#CCC(C(=O)OC)C(=O)OC)ccc31)[C@H](c1ccccc1OCCO)N1[C@H](c3ccccc3)[C@H](c3ccccc3)OC(=O)[C@H]1[C@@H]2C(=O)NC[C@H](O)c1ccccc1	0.705

Source: PubChem BioAssay
